We go through 15 compounds from PubChem BioAssay (NCATS).

Inconclusive results are not listed. A number with no mark means an inactive call. Calls of active or inactive are those of the source. Calls follow the shape of the dose curve; as a rule, active = well fitted inhibition curve with a large enough effect; inconclusive = small, poorly fitted or top-dose-only effect; inactive = flat fitted curve, though single readings scatter.

Assay [1] relates to 3D7. Nature of the assay: qHTS profiling for inhibitors of Plasmodium falciparum proliferation (AID 504749). Also: nearly all actives have a fitted effect of over 60% in size.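 As to activity, negative = inhibition: 0% = DMSO vehicle and full inhibition = artemisinin control.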 The conditions noted are these: P. falciparum in erythrocytes, SYBR Green DNA, 72 h; series mostly up to 28.7 µM. In short, it runs like this: (§1)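 Readout was DNA-dye fluorescence from lysed cultures, ex 485/em 535 nm. Parasitized red cells had grown 72 h with compound; data scaled between 0.29 uM artemisinin and DMSO wells and corrected using vehicle-only plates.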
A general note: Quantitative high-throughput screening tests each substance at several concentrations.

Assay [2] relates to AA1029. The assay is described as above. The conditions noted are these: P. falciparum in erythrocytes, SYBR Green DNA, 72 h; series mostly up to 28.7 µM. In a few lines: as §1
Assay [3] relates to ATS189. Described as above. The conditions noted are these: P. falciparum in erythrocytes, SYBR Green DNA, 72 h; series mostly up to 28.7 µM. In short, it runs like this:
as §1

In assay [4] the test system is ATS95. The description is as above. The conditions noted are these: P. falciparum in erythrocytes, SYBR Green DNA, 72 h; series mostly up to 28.7 µM. In a few lines:
as §1

Assay [5] has as its system C2A. Described as above. The conditions noted are these: P. falciparum in erythrocytes, SYBR Green DNA, 72 h; series mostly up to 28.7 µM. In a few lines:
as §1

Test in assay [6]: as above
The conditions noted are these: P. falciparum in erythrocytes, SYBR Green DNA, 72 h. In a few lines:
as §1

For assay [7], the system named is AS120. The assay is described as above. The conditions noted are these: P. falciparum in erythrocytes, SYBR Green DNA, 72 h; series mostly up to 28.7 µM. In short, it runs like this:
as §1

In assay [8] the test system is 7G8. The description is as above. The conditions noted are these: P. falciparum in erythrocytes, SYBR Green DNA, 72 h; series mostly up to 28.7 µM. In a few lines: as §1
Setting [9] is: at 28.7 µM (top of the series), parasite line A.
The mark [10] stands for this setting: at 28.7 µM (top of the series), parasite line B.
Potency is read from the fitted curve at half-maximal effect.

Turning to `O=S(=O)(O)c1cc(O)c2c(N=Nc3ccc(Nc4ccccc4)c4c(S(=O)(=O)O)cccc34)cc(S(=O)(=O)O)cc2c1`, the Potency result in assay [1], in assay [2], in assay [3], in assay [4] and in assay [5] was “inactive” each time.
As to `C[C@H]1C[C@H]2[C@@H]3CCC4=CC(=O)C=C[C@]4(C)[C@@]3(F)[C@@H](O)C[C@]2(C)[C@@]1(O)C(=O)CO`, the activity, negative = inhibition in assay [6] (setting [9]) is 15.5%; in assay [6] (setting [10]), 5.52%. In addition, the Potency result in assay [1], in assay [2], in assay [7], in assay [3], in assay [4] and in assay [5] was “inactive” throughout.
In the case of `CCCCCCCC/C=C\CCCCCCCC(=O)O`, in assay [6] (setting [9]), the activity, negative = inhibition was 12.9%. Moreover, the Potency result in assay [1], in assay [8], in assay [2], in assay [7], in assay [3] and in assay [4] was “inactive” in each case. Further, the Potency entry in assay [5] was “inactive”.
`CN=C(NC#N)Nc1ccc(C2=NNC(=O)C[C@@H]2C)cc1`: the activity, negative = inhibition in assay [6] (setting [9]) is 13.8%; in assay [6] (setting [10]), 8.03%. Also, the Potency result in assay [1], in assay [8], in assay [2], in assay [7], in assay [3] and in assay [4] was “inactive” each time. The Potency entry in assay [5] is “inactive”.
As to `COC(=O)CCC(=O)CN`, the activity, negative = inhibition is 6.69% in assay [6] (setting [9]) and 8.06% in assay [6] (setting [10]). Also, the Potency result in assay [1], in assay [2], in assay [7], in assay [3], in assay [4] and in assay [5] was “inactive” in each case.
In the case of `O=C(O)CN(CCN(CC(=O)O)CC(=O)O)CC(=O)O`, the activity, negative = inhibition was -1.94% in assay [6] (setting [9]) and 14.3% in assay [6] (setting [10]). Moreover, the Potency entry in assay [1], in assay [8], in assay [2], in assay [7], in assay [3] and in assay [4] was “inactive” in each case. Besides, the Potency result in assay [5] was “inactive”.
Turning to `COCC(=O)Nc1cc(Sc2ccccc2)ccc1N=C(NC(=O)OC)NC(=O)OC`, the activity, negative = inhibition in assay [6] (setting [9]) was 17.1%; in assay [6] (setting [10]), 26.6%. Also, the Potency entry in assay [1], in assay [2], in assay [7], in assay [3], in assay [4] and in assay [5] was “inactive” throughout.
With `Cc1c(C)c2c(c(C)c1O)CC[C@@](C)(CCC[C@@H](C)CCC[C@@H](C)CCCC(C)C)O2`, the activity, negative = inhibition in assay [6] (setting [10]) is 18%. The Potency entry in assay [1], in assay [8], in assay [2], in assay [3], in assay [4] and in assay [5] was “inactive” throughout.
On to `O=S(=O)(O)c1ccc2c(N=Nc3ccc(S(=O)(=O)O)c4ccccc34)c(O)c(S(=O)(=O)O)cc2c1`, for which the activity, negative = inhibition in assay [6] (setting [9]) is -19.8%; in assay [6] (setting [10]), -30%. The Potency result in assay [1], in assay [8], in assay [2], in assay [7], in assay [3] and in assay [5] was “inactive” each time.
Take `COc1ccc2c3c1O[C@H]1C[C@@H](O)C=C[C@@]31CCN(C)C2`: the activity, negative = inhibition was 7.86% in assay [6] (setting [9]) and -0.584% in assay [6] (setting [10]). The Potency entry in assay [1], in assay [8], in assay [2], in assay [7], in assay [3] and in assay [4] was “inactive” in each case. In addition, in assay [5], the Potency result was “inactive”.
`CN1C(=O)CN2CCc3ccccc3C2c2cc(Cl)ccc21` (stereo not drawn): the activity, negative = inhibition in assay [6] (setting [9]) was -10.8%; in assay [6] (setting [10]) it was -17.4%. Further, the Potency entry in assay [1], in assay [2], in assay [3], in assay [4] and in assay [5] was “inactive” each time. Besides, the Potency in assay [8] was 12.6 µM (active).
Turning to `Clc1cc(Cl)c(OCC#CI)cc1Cl`, the Potency is 11.2 µM (active) in assay [6] (parasite line A); 11.2 µM (active) in assay [6] (parasite line B); 11.2 µM (active) in assay [1]; 11.2 µM (active) in assay [8]; 12.6 µM (active) in assay [2]; 8.91 µM (active) in assay [5].
As to `O=S(=O)(O)O`, the activity, negative = inhibition was -14.8% in assay [6] (setting [9]) and 2.3% in assay [6] (setting [10]). The Potency result in assay [8], in assay [2], in assay [7], in assay [3], in assay [4] and in assay [5] was “inactive” in each case.
In the case of `O=C1CSC2(CCN(CCCN3c4ccccc4Sc4ccc(Cl)cc43)CC2)N1`, the activity, negative = inhibition is -17.8% in assay [6] (setting [9]) and -28.1% in assay [6] (setting [10]). The Potency in assay [8] is 11.2 µM (active). Further, in assay [5], the Potency entry was “inactive”.
Take `CC(C)N=c1cc2n(-c3ccc(Cl)cc3)c3ccccc3nc-2cc1Nc1ccc(Cl)cc1`: the activity, negative = inhibition in assay [6] (at 12.8 µM (top of the series), parasite line A) was -13.2%; in assay [6] (at 12.8 µM (top of the series), parasite line B) it was -1.3%. Besides, in assay [8], the Potency is 3.98 µM (active). Further, the Potency result in assay [2], in assay [7], in assay [3], in assay [4] and in assay [5] was “inactive” each time.
